The values that follow come from PubChem BioAssay.

Structures are written as SMILES. The source made the active and inactive calls.

The nature of assay [1]: A549 cell viability effects, profiling panel, calcein-AM fluorescence, 48 h, basal (AID 1162). The settings on record: higher = more signal.
Assay [2] can be described thus: adipocyte viability effects, profiling panel, cell-based, 3T3-L1 adipocytes, calcein-AM fluorescence, 48 h, basal (AID 1163). As to conditions: 3T3-L1 adipocytes viability, higher = more signal.
Assay [3] is described as follows: HepG2 cell viability effects, profiling panel, calcein-AM fluorescence, 48 h, basal (AID 1164). As to conditions: higher = more signal.
Assay [4] can be described thus: MM1S cell viability effects, profiling panel, calcein-AM fluorescence, 48 h, basal (AID 1165).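 Note: viability of MM1S multiple myeloma cells under basal unstimulated conditions.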 The settings on record: higher = more signal.
The nature of assay [5]: basal RPMI8226 viability, no added stimulus, profiling panel, cell-based, calcein-AM fluorescence, 48 h, PK04 Diversity Set (AID 1166).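 Note: cells grown under basal conditions without added stimulus.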 The settings on record: RPMI8226 myeloma viability, higher = more signal.
Assay [6] in a line: basal HepG2 mitochondrial membrane potential changes, profiling panel, cell-based, JC-1 fluorescence, 24 h, 100 nL compound (AID 1167). As to conditions: higher = more signal.
A short description of assay [7]: basal 3T3-L1 adipocyte mitochondrial potential changes, profiling panel, cell-based, JC-1 fluorescence, 3T3-L1 adipocytes, 24 h, 100 nL compound (AID 1168). The settings on record: JC-1 mitochondrial fluorescence, higher = more signal, called active from +8 up or from −8 down.
Assay [8] is described as follows: basal RPMI8226 mitochondrial membrane potential changes, profiling panel, cell-based, JC-1 fluorescence, 24 h, 100 nL compound (AID 1169). The settings on record: RPMI8226 myeloma, JC-1 mitochondrial potential fluorescence, higher = more signal.
Assay [9] can be described thus: basal MM1S mitochondrial membrane potential changes, profiling panel, cell-based, JC-1 fluorescence, 24 h, 100 nL compound (AID 1170). As to conditions: higher = more signal.
A short description of assay [10]: A549 lung cancer cell viability effects, profiling panel, resazurin fluorescence, 24 h, PK04 Diversity Set (AID 1171). The settings on record: higher = more signal, called active from +8 up or from −8 down.
Note: test concentration not given here.

As for `COC(=O)[C@@]1(Cc2ccc(F)cc2)[C@H]2c3cc(C(=O)N(C)C)n(C)c3C[C@H]2CN1C(=O)c1ccccc1`, the z-score in [1] was 0.888; in assay [2], -0.0909; in assay [3], -0.408; in assay [4], -0.364; in assay [5] it was -0.119; in [6] it was 0.216. Further, the z-score in assay [7] was -0.574 (inactive); in assay [8], -0.325; in assay [9] it was -0.481; in [10], -0.452 (inactive).

Consider `CCCC=C(CCC)[C@@H](NC(=O)OCC(C)C)c1ccc(C(=O)OC)cc1`, for which the z-score is 0.732 in [1]; -0.196 in assay [2]; 0.0516 in [3]; 0.753 in assay [4]; 0.528 in [5]; -0.345 in assay [6]. Besides, the z-score in assay [7] was -1.53 (inactive); in [8] it was -0.0219; in assay [9] it was -1.32; in assay [10], 0.293 (inactive).

Take `CC(C)[Si](C#CCCc1ccccc1)(O[C@H](c1ccccc1)c1cn(Cc2ccccc2)nn1)C(C)C`: the z-score in [1] is -0.865; in assay [2], 0.254; in [3] it was -1.01; in assay [4] it was -0.505; in [5], -0.297; in assay [6], 0.907. Also, the z-score in assay [7] was -0.979 (inactive); in [8], -0.631; in assay [9], -1.08; in assay [10] it was 1.43 (inactive).

Turning to `COc1ccc([Si](C)(C)[C@H]2[C@H](CC(=O)N3Cc4ccccc4C[C@H]3CO)O[C@@]3(C(=O)N(c4ccccc4)c4ccccc43)[C@@H]2C)cc1`, the z-score is -0.782 in assay [1]; 0.898 in assay [2]; -0.755 in assay [3]; -2.67 in assay [4]; -4.49 in assay [5]; 0.959 in assay [6]. Moreover, the z-score in assay [7] was -0.652 (inactive); in [8], -1.1; in assay [9], -0.81; in assay [10] it was 0.698 (inactive).

Consider `COc1cc(OC)c(C(O)C2C=CC3C(=O)N(c4ccccc4)C(=O)C3N2Nc2ccc(C(C)C)cc2)cc1Br` (stereo not given), for which the z-score in [1] is 2.48; in [2] it was -1.15; in assay [3], 1.49; in assay [4], -0.534; in [5], -0.203; in [6], -0.115. In addition, the z-score is -0.171 (inactive) in [7], -0.126 in [8], -0.66 in assay [9] and -0.101 (inactive) in assay [10].

Regarding `O=C1[C@H]2C=C(I)[C@H](C[C@@H]2c2ccccc2)[C@@]12CO2`, the z-score is -1.3 in assay [1]; -0.417 in [2]; -0.382 in assay [3]; -3.18 in assay [4]; -3 in assay [5]; -1.74 in [6]. Also, the z-score in assay [7] was 0.789 (inactive); in [8], -1.2; in assay [9], -1.32; in [10] it was -0.122 (inactive).

With `C=C(CCCC)/C(=C/C[C@H](OC(=O)c1ccncc1)c1ccccc1OCCO)c1cc(C(=O)OC)ccc1OC`, the z-score in [1] was -0.0906; in assay [2], 0.503; in assay [3], -0.629; in assay [4] it was -3.29; in assay [5], -1.82; in assay [6], 2.06. Besides, the z-score in assay [7] was -0.292 (inactive); in [8] it was -0.262; in assay [9], 0.732; in assay [10], 0.613 (inactive).

Take `C=C(COC)/C(=C/C[C@H](OC(C)=O)c1ccccc1OCCO)c1cc(C(=O)OC)ccc1OC`: the z-score in [1] was -0.168; in assay [2], 1.66; in [3], -0.63; in assay [4] it was -3.06; in [5], -1.74; in [6], 0.532. Also, the z-score was -0.112 (inactive) in [7], 0.0983 in assay [8], -1.29 in [9] and -0.0553 (inactive) in assay [10].

As for `COc1ccccc1CN1C(=O)c2ccccc2[C@](Cc2ccccc2I)(C(=O)NCC(C)C)[C@@H]1c1ccc(CO)cc1`, the z-score in assay [1] is 1.26; in assay [2] it was 0.297; in assay [3] it was 2.05; in assay [4] it was -0.746; in assay [5] it was -0.458; in assay [6], 1.41. Moreover, the z-score in [7] is -0.808 (inactive); in assay [8], -0.38; in [9], -0.257; in assay [10] it was 0.41 (inactive).

For the compound `CCOC(=O)C[C@H]1[C@H](OC(=O)c2ccccc2-c2ccccc2)[C@@H](NC(=O)c2ccc3ccccc3c2)c2cc(OCCCO)ccc2N1C(=O)Cc1ccc(OC)cc1`, the z-score in assay [1] is 0.0867; in assay [2] it was 0.152; in [3], 0.278; in assay [4] it was 0.306; in assay [5] it was -0.543; in assay [6], -0.175. The z-score in assay [7] is 0.367 (inactive); in assay [8] it was -0.49; in [9], 0.0571; in assay [10], -0.439 (inactive).

With `[N-]=[N+]=Nc1ccccc1[C@@H]1OC(c2ccc(OCCCO)cc2)=N[C@]1(CCS(=O)(=O)c1ccccc1)C(=O)NCC(O)CO` (stereo not given in full), the z-score in [1] was -0.149; in [2] it was -0.375; in assay [3] it was 0.578; in assay [4] it was -0.662; in assay [5] it was 0.274; in assay [6], -0.148. The z-score in assay [7] was -0.199 (inactive); in [8], -0.0226; in [9] it was -0.763; in assay [10], 0.575 (inactive).

As to `COc1ccc([Si](C)(C)[C@@H]2[C@@H](CC(=O)N3Cc4ccccc4C[C@H]3CO)O[C@]3(C(=O)N(Cc4cccc(N5CCOC5=O)c4)c4ccccc43)[C@H]2C)cc1`, the z-score in assay [1] was -1.43; in [2] it was 1.69; in [3] it was -0.443; in assay [4], -2.51; in [5], -3.32; in assay [6], -0.0282. In addition, the z-score in assay [7] was 0.192 (inactive); in assay [8] it was -1.16; in assay [9], -1.01; in [10], -2.45 (inactive).

`CC(C)C(CO)N1C(=O)[C@@H]2C3C(=O)OCCC/C=C\[C@H]3OC23C=CCN(Cc2ccccc2)C(=O)[C@@H]13` (stereo not given in full): the z-score in assay [1] is 0.214; in assay [2], -0.0826; in [3] it was 0.728; in assay [4], 0.441; in assay [5], -0.0976; in assay [6] it was 0.161. Besides, the z-score in [7] was 0.256 (inactive); in assay [8] it was -0.687; in assay [9], 0.942; in [10] it was 0.777 (inactive).

As to `COCCCNC(=O)[C@@]1(Sc2ccc(C)cc2)CC(=O)N(Cc2ccccc2C(F)(F)F)[C@@H]1c1ccc(CO)cc1I`, the z-score in [1] was -0.172; in assay [2], 0.224; in assay [3] it was 0.245; in assay [4] it was -3.18; in [5] it was -2.36; in [6] it was -0.33. In addition, the z-score in [7] is -0.101 (inactive); in assay [8], -0.339; in assay [9] it was -1.33; in assay [10] it was -0.731 (inactive).

As to `CN(C)C(=O)[C@]1(Cc2ccccc2)N=C(c2ccc(OCCCO)cc2)O[C@@H]1c1ccccc1CN=[N+]=[N-]`, the z-score in [1] is 0.233; in assay [2] it was 0.412; in assay [3], -0.0312; in assay [4] it was -0.726; in assay [5], -1.65; in assay [6], 0.501. For the same compound, the z-score is 0.0148 (inactive) in [7], -1.23 in [8], -0.507 in [9] and 0.553 (inactive) in [10].

On to `CCOC(=O)C1=CC[C@@H](c2ccc(OC)cc2)N(S(=O)(=O)c2ccc(C)cc2)[C@H]1c1ccc(C)cc1`, for which the z-score is -0.35 in assay [1]; -1.09 in assay [2]; 0.65 in [3]; 0.632 in [4]; 0.583 in assay [5]; 2.39 in [6]. Moreover, the z-score in assay [7] was -0.717 (inactive); in assay [8] it was 0.859; in [9], -0.897; in assay [10], 0.302 (inactive).
